In the supplement of paper PMC10849652:
The full data set covers some 8,800 targets. This sample favours those with a hit. About 0.5% of all pairs of compound and target were hits.

Experiments:
Assay in all cases: log2 fold change, soluble protein after heating vs DMSO (PISA); higher = thermal stabilisation; K562 lysate, 10 uM; active = over 0.2 and 3.5 SD of the protein, either way, in both replicates (recomputed)
ibrutinib = compound: C=CC(=O)N1CCC[C@@H](n2nc(-c3ccc(Oc4ccccc4)cc3)c3c(N)ncnc32)C1 [ibrutinib]
Outline: (§1)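 Pellets of K562 cells were dounce-homogenised in PBS pH 7.4 with 1 mM MgCl2, and the crude extract was held at 1 mg/mL protein for a 30 min treatment with 10 μM compound. Aliquots were heated for 3 min over 48°C-58°C and pooled before NP-40 was added to 0.5% at 4°C. The supernatant from 21,000xg for 90 min was quantified by TMTpro 16plex LC-MS/MS with channel sums equalised. Values are reported from duplicates as log-two fold change in thermal stability relative to solvent controls.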

[1] = compound: CC(=O)c1cnc2ccc(-c3cc(Cl)c(O)c(Cl)c3)nc2c1N[C@H]1CC[C@H](CN(C)C)CC1
Outline: as §1

ralimetinib = compound: CC(C)(C)Cn1c(N)nc2ccc(-c3[nH]c(C(C)(C)C)nc3-c3ccc(F)cc3)nc21 [ralimetinib]
Outline: as §1

[2] = compound: CC(C)(O)CC(=O)NCCn1ccc2ncnc(Nc3ccc(Oc4cccc(C(F)(F)F)c4)c(Cl)c3)c21
Outline: as §1

[3] = compound: CC(C)C1=C2N=C(C=C(N2N=C1)NCC3=CC=CC=C3)NCCCCCCN
Outline: as §1

[4] = compound: CC1=C(C(CC(=O)N1)C2=CC=C(C=C2)C(F)(F)F)C(=O)NC3=C(C=C4C(=C3)C=NN4)F
Outline: as §1

[5] = compound: CC1=C(C2=C(C=C1)C(=O)C3=CC=CC=C3N2CCCN)C
Outline: as §1

[6] = compound: CC1=C(C=C(C=C1)NC(=O)C2=CC(=CC=C2)C(C)(C)C#N)NC3=CC4=C(C=C3)N=CN(C4=O)C
Outline: as §1

[7] = compound: CC1=C(C=C(C=C1)NC(=O)C2=CC(=CC=C2)N(C)C)NC(=O)C3=CC=C(C=C3)O
Outline: as §1

[8] = compound: CC1=CC=C(C=C1)SC2=C3C=C(SC3=CN=C2)C(=O)N
Outline: as §1

Measured: log2 fold change

PLXNB2 (UniProt O15031)
inactive: ibrutinib 0.019 | [1] 0.016 | ralimetinib 0.035 | [2] -0.026 | [3] -0.03 | [4] 0.033 | [5] 0.006 | [6] -0.02 | [7] -0.003 | [8] -0.016

POLR2F (UniProt P61218)
inactive: ibrutinib 0.02 | [1] 0.051 | ralimetinib -0.238 | [2] -0.059 | [3] -0.11 | [4] -0.039 | [5] 0.096 | [6] 0.009 | [7] -0.157 | [8] 0.009

PUS3 (UniProt Q9BZE2)
UniProt Q9BZE2, sequence (Q9BZE2 whole entry, looked up): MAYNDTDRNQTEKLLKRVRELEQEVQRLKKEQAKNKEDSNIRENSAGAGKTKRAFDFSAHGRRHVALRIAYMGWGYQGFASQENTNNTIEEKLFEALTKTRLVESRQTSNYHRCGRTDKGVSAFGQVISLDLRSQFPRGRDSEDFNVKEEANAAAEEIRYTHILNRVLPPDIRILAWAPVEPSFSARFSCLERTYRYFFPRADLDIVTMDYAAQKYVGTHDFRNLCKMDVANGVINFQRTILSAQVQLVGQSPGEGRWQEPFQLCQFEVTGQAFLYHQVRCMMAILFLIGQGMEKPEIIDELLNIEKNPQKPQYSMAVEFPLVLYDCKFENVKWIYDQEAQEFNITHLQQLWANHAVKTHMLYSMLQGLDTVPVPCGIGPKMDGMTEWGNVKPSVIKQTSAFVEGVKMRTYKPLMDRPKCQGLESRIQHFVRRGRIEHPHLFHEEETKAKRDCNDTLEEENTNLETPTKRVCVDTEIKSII
inactive: ibrutinib -0.034 | [1] -0.025 | ralimetinib 0.05 | [2] 0.094 | [3] -0.046 | [4] 0.045 | [5] 0.136 | [6] -0.12 | [7] -0.006 | [8] 0

POMP (UniProt Q9Y244)
UniProt Q9Y244, sequence (Q9Y244 whole entry, looked up): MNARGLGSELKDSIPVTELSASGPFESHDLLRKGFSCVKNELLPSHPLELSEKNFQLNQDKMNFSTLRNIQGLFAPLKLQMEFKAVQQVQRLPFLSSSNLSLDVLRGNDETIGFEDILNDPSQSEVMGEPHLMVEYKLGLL
inactive: ibrutinib -0.025 | [1] -0.043 | ralimetinib -0.001 | [2] -0.033 | [3] -0.013 | [4] 0.016 | [5] -0.09 | [6] 0.048 | [7] 0.027 | [8] -0.001

PTK2 (UniProt Q05397)
inactive: ibrutinib 0.085 | [1] 0.188 | ralimetinib -0.002 | [2] 0.044 | [3] -0.015 | [4] -0.024 | [5] 0.011 | [6] -0.054 | [7] -0.007 | [8] -0.128

PRKDC (UniProt P78527)
inactive: ibrutinib 0.096 | [1] 0.318 | ralimetinib 0.033 | [2] 0.01 | [3] -0.014 | [4] -0.021 | [5] 0.031 | [6] -0.057 | [7] 0.038 | [8] -0.01

PLK1 (UniProt P53350)
UniProt P53350, sequence (P53350 whole entry, looked up): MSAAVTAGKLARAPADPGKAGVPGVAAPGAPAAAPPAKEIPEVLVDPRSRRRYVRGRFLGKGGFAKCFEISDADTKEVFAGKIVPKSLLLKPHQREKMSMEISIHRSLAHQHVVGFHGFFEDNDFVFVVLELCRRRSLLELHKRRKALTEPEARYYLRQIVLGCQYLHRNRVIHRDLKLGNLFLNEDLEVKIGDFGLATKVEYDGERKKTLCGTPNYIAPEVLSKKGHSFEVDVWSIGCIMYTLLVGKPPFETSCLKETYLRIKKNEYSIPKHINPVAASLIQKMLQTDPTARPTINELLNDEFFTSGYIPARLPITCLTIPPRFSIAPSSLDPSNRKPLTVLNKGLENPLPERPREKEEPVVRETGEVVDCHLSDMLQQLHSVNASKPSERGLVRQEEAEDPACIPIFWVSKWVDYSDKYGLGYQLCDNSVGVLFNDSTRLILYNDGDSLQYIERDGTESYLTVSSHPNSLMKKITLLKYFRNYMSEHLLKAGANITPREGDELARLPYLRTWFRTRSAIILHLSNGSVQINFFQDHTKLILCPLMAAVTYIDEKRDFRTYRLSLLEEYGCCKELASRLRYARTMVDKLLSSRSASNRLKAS
inactive: ibrutinib -0.004 | [1] 0.069 | ralimetinib 0.009 | [2] 0.015 | [3] 0.068 | [4] 0.022 | [5] -0.019 | [6] 0.032 | [7] 0.036 | [8] -0.014

PDCD6IP (UniProt Q8WUM4)
inactive: ibrutinib -0.056 | [1] 0.042 | ralimetinib -0.066 | [2] -0.004 | [3] 0.078 | [4] 0.009 | [5] 0.004 | [6] -0.037 | [7] 0.02 | [8] -0.03

PREP (UniProt P48147)
inactive: ibrutinib 0.019 | [1] 0 | ralimetinib 0.015 | [2] 0.004 | [3] -0.008 | [4] 0.011 | [5] -0.009 | [6] -0.006 | [7] 0.006 | [8] 0.011

PTMA isoform 2 (UniProt P06454)
inactive: ibrutinib -0.053

PRPF38A (UniProt Q8NAV1)
inactive: ibrutinib 0 | [1] -0.001 | ralimetinib 0.01 | [2] -0.011 | [3] 0.054 | [4] 0.027 | [5] -0.128 | [6] 0.094 | [7] -0.075 | [8] 0.018

PSTPIP2 (UniProt Q9H939)
UniProt Q9H939, sequence (Q9H939 whole entry, looked up): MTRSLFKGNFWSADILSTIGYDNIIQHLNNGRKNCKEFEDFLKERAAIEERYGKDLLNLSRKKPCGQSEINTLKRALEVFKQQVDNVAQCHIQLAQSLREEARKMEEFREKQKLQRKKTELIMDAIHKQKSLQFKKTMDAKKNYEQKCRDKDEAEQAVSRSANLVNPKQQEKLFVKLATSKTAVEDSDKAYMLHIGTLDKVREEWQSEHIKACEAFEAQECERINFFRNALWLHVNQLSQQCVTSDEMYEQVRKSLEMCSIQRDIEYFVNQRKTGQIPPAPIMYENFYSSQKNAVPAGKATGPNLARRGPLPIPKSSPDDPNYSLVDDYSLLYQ
inactive: ibrutinib -0.019 | [1] -0.037 | ralimetinib -0.024 | [2] 0.012 | [3] 0.001 | [4] -0.049 | [5] -0.037 | [6] 0.022 | [7] -0.001 | [8] -0.034

PTPN2 (UniProt P17706)
UniProt P17706, sequence (P17706 whole entry, looked up): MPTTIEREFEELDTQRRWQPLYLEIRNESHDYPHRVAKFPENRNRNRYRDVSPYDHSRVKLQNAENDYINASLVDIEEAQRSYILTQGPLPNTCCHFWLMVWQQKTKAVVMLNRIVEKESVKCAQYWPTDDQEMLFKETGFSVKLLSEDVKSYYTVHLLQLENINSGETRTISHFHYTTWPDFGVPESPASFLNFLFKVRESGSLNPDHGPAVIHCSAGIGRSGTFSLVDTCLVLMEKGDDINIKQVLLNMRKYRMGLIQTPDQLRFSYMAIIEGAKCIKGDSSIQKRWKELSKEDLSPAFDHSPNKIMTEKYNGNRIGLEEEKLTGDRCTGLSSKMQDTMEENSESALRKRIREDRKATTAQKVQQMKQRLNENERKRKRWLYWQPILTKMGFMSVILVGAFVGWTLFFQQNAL
inactive: ibrutinib 0.016 | [1] -0.014 | ralimetinib 0.014 | [2] -0.001 | [3] -0.029 | [4] -0.035 | [5] 0.045 | [6] -0.005 | [7] 0.017 | [8] 0.007

PIK3R2 (UniProt O00459)
inactive: ibrutinib -0.041 | [1] 0.242 | ralimetinib 0.11 | [2] 0.029 | [3] -0.028 | [4] 0.008 | [5] 0.01 | [6] 0 | [7] 0.07 | [8] 0.019

PMPCA (UniProt Q10713)
UniProt Q10713, sequence (Q10713 whole entry, looked up): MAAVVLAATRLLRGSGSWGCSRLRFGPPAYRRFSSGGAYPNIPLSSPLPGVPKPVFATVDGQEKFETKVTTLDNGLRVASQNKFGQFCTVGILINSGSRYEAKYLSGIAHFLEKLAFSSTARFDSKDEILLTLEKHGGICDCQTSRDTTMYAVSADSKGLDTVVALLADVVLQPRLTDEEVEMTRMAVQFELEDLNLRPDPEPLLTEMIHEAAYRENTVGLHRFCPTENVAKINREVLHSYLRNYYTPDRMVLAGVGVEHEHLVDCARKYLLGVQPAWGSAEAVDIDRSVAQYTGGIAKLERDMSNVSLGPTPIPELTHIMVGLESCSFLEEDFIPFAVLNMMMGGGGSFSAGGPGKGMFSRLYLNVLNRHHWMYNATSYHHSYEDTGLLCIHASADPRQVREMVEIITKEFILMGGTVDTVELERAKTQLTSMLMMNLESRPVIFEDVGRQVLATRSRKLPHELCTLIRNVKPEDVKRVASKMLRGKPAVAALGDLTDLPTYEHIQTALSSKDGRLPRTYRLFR
inactive: ibrutinib -0.052 | [1] -0.023 | ralimetinib 0.006 | [2] -0.038 | [3] -0.047 | [4] -0.043 | [5] -0.041 | [6] 0.033 | [7] -0.036 | [8] 0.015

PIK3CB (UniProt P42338)
UniProt P42338, sequence (P42338 whole entry, looked up): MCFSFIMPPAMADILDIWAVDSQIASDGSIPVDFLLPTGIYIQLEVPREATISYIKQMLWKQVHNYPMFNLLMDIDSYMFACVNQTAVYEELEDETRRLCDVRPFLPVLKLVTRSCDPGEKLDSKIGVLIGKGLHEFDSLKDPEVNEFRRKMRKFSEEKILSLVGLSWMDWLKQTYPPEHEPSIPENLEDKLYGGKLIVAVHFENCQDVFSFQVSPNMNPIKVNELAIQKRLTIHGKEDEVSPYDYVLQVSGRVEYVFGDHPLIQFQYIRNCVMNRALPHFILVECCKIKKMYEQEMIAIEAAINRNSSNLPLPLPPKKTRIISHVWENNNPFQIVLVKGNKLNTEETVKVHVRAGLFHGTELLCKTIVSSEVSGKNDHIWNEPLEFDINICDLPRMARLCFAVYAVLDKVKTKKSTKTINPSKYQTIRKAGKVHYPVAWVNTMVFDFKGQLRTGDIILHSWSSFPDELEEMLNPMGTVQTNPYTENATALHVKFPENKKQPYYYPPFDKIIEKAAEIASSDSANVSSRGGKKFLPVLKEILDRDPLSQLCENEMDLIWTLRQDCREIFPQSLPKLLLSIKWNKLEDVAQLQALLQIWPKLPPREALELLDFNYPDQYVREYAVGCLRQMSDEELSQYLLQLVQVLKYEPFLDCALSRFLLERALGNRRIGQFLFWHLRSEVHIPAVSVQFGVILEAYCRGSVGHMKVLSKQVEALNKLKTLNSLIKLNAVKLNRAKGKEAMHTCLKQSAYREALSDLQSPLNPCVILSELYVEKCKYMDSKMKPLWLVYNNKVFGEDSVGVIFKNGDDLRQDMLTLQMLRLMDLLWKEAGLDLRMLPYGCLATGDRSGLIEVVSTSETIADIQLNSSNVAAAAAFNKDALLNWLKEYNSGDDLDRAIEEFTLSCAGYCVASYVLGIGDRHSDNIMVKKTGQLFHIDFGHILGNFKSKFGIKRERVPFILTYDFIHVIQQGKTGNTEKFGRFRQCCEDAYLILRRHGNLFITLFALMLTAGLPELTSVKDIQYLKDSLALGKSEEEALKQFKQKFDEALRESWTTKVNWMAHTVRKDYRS
inactive: ibrutinib -0.009 | [1] 0.388 | ralimetinib -0.011 | [2] -0.005 | [3] -0.076 | [4] -0.003 | [5] 0.035 | [6] -0.012 | [7] 0.056 | [8] 0.018

PHKB isoform 3 (UniProt Q93100)
inactive: ibrutinib -0.004 | [1] 0.071 | ralimetinib 0.008 | [2] -0.052 | [3] -0.003 | [4] 0.008 | [5] -0.069 | [6] -0.019 | [7] 0.022 | [8] -0.049

POLD3 (UniProt Q15054)
inactive: ibrutinib 0.018 | [1] 0.006 | ralimetinib -0.027 | [2] -0.004 | [3] 0.035 | [4] 0.019 | [5] -0.008 | [6] -0.022 | [7] -0.017 | [8] -0.038

PDXDC1 (UniProt Q6P996)
inactive: ibrutinib -0.006 | [1] 0.051 | ralimetinib 0.071 | [2] -0.017 | [3] 0.001 | [4] 0.014 | [5] -0.024 | [6] -0.019 | [7] 0.024 | [8] 0.022

POLR2B (UniProt P30876)
inactive: ibrutinib -0.011 | [1] -0.017 | ralimetinib 0.025 | [2] -0.018 | [3] 0.005 | [4] 0.029 | [5] -0.031 | [6] -0.014 | [7] 0.028 | [8] 0.032

PTS (UniProt Q03393)
inactive: ibrutinib 0.213 | [1] 0.015 | ralimetinib 0.021 | [2] -0.027 | [3] -0.041 | [4] -0.117 | [5] -0.102 | [6] 0.034 | [7] -0.013 | [8] -0.017

PRKCSH (UniProt K7ELL7)
inactive: ibrutinib -0.05 | [1] 0.018 | ralimetinib 0.049 | [2] -0.051 | [3] 0.049 | [4] 0.006 | [5] -0.017 | [6] -0.019 | [7] 0.005 | [8] -0.052

PRMT8 (UniProt Q9NR22)
inactive: ibrutinib -0.073 | [1] -0.012 | ralimetinib 0.036 | [2] -0.018 | [3] 0.003 | [4] -0.028 | [5] 0.009 | [6] 0.032 | [7] 0.002 | [8] 0.007

PPP2CA (UniProt P67775)
inactive: ibrutinib 0.042 | [1] 0.009 | ralimetinib 0.007 | [2] 0.083 | [3] -0.012 | [4] -0.017 | [5] -0.034 | [6] -0.047 | [7] -0.003 | [8] 0.036

PGRMC1 (UniProt O00264)
inactive: ibrutinib 0.057 | [1] 0.013 | ralimetinib 0.008 | [2] -0.01 | [3] -0.035 | [4] 0.004 | [5] 0.022 | [6] -0.066 | [7] -0.007 | [8] -0.005

POLD1 (UniProt P28340)
UniProt P28340, sequence (P28340 whole entry, looked up): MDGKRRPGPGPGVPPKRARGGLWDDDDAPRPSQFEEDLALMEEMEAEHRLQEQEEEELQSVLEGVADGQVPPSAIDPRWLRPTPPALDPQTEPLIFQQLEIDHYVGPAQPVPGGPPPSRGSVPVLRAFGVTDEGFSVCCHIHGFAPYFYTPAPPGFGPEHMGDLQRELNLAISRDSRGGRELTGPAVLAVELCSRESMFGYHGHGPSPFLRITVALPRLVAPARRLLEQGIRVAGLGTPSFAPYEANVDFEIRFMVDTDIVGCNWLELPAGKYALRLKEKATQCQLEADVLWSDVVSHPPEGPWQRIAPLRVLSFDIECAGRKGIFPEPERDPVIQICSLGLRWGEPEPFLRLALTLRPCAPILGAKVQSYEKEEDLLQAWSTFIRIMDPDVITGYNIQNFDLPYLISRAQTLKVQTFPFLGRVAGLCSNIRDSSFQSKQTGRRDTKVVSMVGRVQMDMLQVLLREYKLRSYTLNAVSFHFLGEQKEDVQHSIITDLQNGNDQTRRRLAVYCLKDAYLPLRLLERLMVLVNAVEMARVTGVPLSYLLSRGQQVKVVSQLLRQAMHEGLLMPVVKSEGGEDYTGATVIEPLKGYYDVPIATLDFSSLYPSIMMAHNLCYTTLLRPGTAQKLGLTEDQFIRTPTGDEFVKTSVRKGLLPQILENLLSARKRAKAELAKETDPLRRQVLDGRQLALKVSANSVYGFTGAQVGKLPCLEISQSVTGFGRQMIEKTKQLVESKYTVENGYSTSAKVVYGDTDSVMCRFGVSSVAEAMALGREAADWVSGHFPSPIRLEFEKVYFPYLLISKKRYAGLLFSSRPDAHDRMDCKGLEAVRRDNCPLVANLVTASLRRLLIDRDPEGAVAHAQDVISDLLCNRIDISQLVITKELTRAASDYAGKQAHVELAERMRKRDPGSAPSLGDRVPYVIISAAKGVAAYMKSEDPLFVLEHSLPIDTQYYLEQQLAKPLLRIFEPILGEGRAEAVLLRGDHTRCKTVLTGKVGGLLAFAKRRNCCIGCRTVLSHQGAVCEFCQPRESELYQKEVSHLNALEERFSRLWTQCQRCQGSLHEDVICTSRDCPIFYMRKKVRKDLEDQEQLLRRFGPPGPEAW
inactive: ibrutinib -0.003 | [1] 0.014 | ralimetinib 0.035 | [2] 0.018 | [3] 0 | [4] 0.005 | [5] -0.012 | [6] 0.005 | [7] 0.02 | [8] -0.032

PIGO (UniProt Q8TEQ8)
inactive: ibrutinib 0.093 | [1] 0.016 | ralimetinib -0.039 | [2] -0.013 | [3] -0.068 | [4] -0.041 | [5] -0.05 | [6] -0.1 | [7] -0.047 | [8] -0.158

PELO (UniProt Q9BRX2)
inactive: ibrutinib 0.034 | [1] -0.004 | ralimetinib 0.04 | [2] -0.035 | [3] 0.005 | [4] -0.02 | [5] -0.012 | [6] -0.005 | [7] 0.001 | [8] 0.002

PGLS (UniProt O95336)
inactive: ibrutinib 0.012 | [1] -0.08 | ralimetinib 0.06 | [2] 0.008 | [3] 0.001 | [4] -0.012 | [5] -0.075 | [6] 0.038 | [7] -0.003 | [8] 0.077

PRKRA (UniProt O75569)
UniProt O75569, sequence (O75569 whole entry, looked up): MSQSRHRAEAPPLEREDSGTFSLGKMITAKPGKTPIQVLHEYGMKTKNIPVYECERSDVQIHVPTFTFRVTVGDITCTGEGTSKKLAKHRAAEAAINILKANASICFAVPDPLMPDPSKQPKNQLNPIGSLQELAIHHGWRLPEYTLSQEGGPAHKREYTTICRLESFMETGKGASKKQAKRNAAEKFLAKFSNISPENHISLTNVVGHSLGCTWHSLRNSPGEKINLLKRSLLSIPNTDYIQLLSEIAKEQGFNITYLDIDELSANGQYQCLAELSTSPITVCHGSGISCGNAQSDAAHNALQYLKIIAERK
inactive: ibrutinib -0.043 | [1] -0.01 | ralimetinib 0.035 | [2] 0.011 | [3] 0.013 | [4] 0.045 | [5] -0.038 | [6] 0.002 | [7] 0.056 | [8] 0.019
